Reference: PubChem BioAssay AID623994 (NMMLSC, 2012)
Entries with a potency or affinity are not part of this list.

Molecular target: Multidrug resistance protein CDR2 (Candida albicans (strain SC5314 / ATCC MYA-2876)) (UniProt P78595)
Test: CaCDR2 efflux pump inhibitors in yeast, dose response, S. cerevisiae AD1-8u, singleplex, Cherry Pick2 set (AID 623994)
Conditions: S. cerevisiae AD1-8u expressing CaCDR2, Nile Red efflux; series mostly up to 100 µM; Nile Red retention, efflux inhibition: at the top concentration;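 active = compounds whose fitted concentration for half the maximal dye retention is below 100 µM; inactive = the rest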

Chain of Multidrug resistance protein CDR2 (Candida albicans (strain SC5314 / ATCC MYA-2876)) (P78595 whole entry, looked up): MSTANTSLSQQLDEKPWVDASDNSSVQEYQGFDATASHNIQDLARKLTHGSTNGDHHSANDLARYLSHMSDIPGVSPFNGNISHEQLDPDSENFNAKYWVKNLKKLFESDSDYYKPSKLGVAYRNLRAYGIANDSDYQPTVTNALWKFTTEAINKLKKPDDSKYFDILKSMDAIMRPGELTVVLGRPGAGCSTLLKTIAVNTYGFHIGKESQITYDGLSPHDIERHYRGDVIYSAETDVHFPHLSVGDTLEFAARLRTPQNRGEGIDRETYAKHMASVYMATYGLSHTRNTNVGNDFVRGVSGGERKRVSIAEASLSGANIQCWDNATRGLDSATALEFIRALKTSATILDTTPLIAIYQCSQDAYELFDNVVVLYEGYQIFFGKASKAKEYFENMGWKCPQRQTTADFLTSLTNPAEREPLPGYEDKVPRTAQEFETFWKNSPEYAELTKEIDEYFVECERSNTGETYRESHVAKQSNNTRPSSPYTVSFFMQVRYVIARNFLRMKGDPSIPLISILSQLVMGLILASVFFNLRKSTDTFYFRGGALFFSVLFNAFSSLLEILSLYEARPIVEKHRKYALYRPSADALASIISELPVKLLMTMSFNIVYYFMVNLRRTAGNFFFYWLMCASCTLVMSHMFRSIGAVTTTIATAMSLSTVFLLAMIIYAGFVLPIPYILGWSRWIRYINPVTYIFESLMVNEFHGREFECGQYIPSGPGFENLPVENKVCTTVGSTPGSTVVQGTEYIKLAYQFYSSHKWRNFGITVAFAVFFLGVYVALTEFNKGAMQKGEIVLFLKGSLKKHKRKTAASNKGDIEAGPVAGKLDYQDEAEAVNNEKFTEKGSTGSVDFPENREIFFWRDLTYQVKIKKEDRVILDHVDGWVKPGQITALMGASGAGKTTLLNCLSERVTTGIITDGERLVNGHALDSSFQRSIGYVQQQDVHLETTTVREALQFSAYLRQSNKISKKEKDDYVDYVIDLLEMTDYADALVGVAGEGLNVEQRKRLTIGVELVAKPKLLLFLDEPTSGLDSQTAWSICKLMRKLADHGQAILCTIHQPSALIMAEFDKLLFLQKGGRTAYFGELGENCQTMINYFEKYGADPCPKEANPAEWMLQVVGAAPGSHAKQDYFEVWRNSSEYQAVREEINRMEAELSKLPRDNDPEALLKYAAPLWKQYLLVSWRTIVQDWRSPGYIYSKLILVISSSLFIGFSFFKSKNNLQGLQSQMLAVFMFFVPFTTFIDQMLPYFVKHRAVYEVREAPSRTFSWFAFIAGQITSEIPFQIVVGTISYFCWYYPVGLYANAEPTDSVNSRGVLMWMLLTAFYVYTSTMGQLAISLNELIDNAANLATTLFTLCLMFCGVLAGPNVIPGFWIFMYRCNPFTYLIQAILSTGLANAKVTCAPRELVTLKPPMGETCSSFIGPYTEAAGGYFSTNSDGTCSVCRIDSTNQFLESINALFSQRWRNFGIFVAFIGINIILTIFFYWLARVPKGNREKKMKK

Nile Red retention, efflux inhibition, inactive:
COc1ccc(OC)c2sc(NC(=O)c3ccc(Br)s3)nc12 -1.59%
O=C(C[n+]1cc(-c2ccc(F)cc2)n2c1CCC2)N1c2ccccc2Sc2ccccc21 -4.27%
CCc1ccc(C2=NN(c3ccc(S(N)(=O)=O)cc3)C(c3ccc(F)cc3)C2)cc1 (stereo not given) -3.46%
C[C@@]12C(=O)Nc3cc(F)c(F)cc3C(=O)N1[C@H]1c3cc(Cl)ccc3OC[C@@H]1[C@@H]2c1ccccc1 8.62%
COc1ccc(C(=O)NC2CC(C)(C)Cc3c2cnn3-c2ccccc2)c(OC)c1 (stereo not given) -2.1%
COc1cc(OC)c2ccc(=O)oc2c1C(CCN1CCCC1)c1ccc(N(C)C)cc1 (stereo not given) -2.33%
O=C(NCCc1ccc(Cl)cc1)C1CCC(CNc2nc(=S)[nH]c3ccccc23)CC1 (stereo not given) -2.27%
CC(C)C(=O)N1CCN(c2ccccc2NC(=O)c2ccc3c(c2)OCCO3)CC1 -3.89%
COc1ccc(O)c(C(=O)c2cnc3c(c2)CN(C)C(=O)N3)c1 -9.23%
Cc1cccc2sc(N(CCCN(C)C)C(=O)c3ccc(Cl)s3)nc12 201%
O=C(C1CCCN(c2ncnc3c2nc2n3CCCCC2)C1)N1CCN(c2cccc(Cl)c2)CC1 (stereo not given) -2.18%
COc1cccc(N2CCN(C(=O)C3CCCN(c4ncnc5c4nc4n5CCCCC4)C3)CC2)c1 (stereo not given) -0.8%
CN1Cc2cc(C(=O)c3ccccc3O)cnc2NC1=O -4.73%
NS(=O)(=O)c1ccc(N2N=C(c3ccc(Br)cc3)CC2c2ccc(F)cc2)cc1 (stereo not given) -3.65%
Cc1noc(C)c1C(=O)N1CCC2(CC1)Oc1ccc(F)cc1C(=O)C21CC(c2ccc(Cl)cc2)=NO1 (stereo not given) -7.48%
